This is part of a sample that, as a whole, favours compounds with a hit. Of some 79,000 tested, about 15% had one in any assay. Calls of active or inactive are those of the source. No stated cut-off is given here; in the data, active means growth inhibition above about 70%; inactive means the rest.

The experiment in a line: NCI Yeast Anticancer Drug Screen. Data for the mlh1 rad18 strain (AID 175). The note with it: S. cerevisiae mlh1 rad18 strain growth inhibition; at 50.0 µM; active compounds read high. In outline:
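Yeast w/ defined DNA-repair lesions; compound exposure; growth vs vehicle controls → % inhibition.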
As for `CCCCCNC(=O)c1csc(-c2csc(CCNC(C)=O)n2)n1`, the growth inhibition is 3.8% (inactive). To `COc1ccc(-c2oc3cc(OC)c(OC)c(OC)c3c(=O)c2O)cc1O` belongs 70.2% (active); to `CC1=C(C(=O)NN)CC/C1=N\N`, -10.6% (inactive). To `O=[N+]([O-])c1ccc(N/N=C(/c2ccc3ccccc3c2)c2ccccc2F)c([N+](=O)[O-])c1` belongs -13.6% (inactive); to `Nc1ccn(C2CC(F)C(CO)O2)c(=O)n1` (centres undefined), -1.8% (inactive). Take `Cc1cn(-c2c(C)c(C)c(-n3c(C)ccc3C)c(C)c2C)cc1C`: the growth inhibition was 0% (inactive). To `CC(O)CSCC(C)O` (centres undefined) belongs 3.05% (inactive); to `CCOC(=O)C(=CNC(=S)Nc1ccc(Cl)c(Cl)c1)C(=O)OCC`, 67.5% (inactive). On to `COc1ccccc1N(CN1C(=O)CCC1C(=O)O)C(C)=O` (centres undefined), for which the growth inhibition is -37.9% (inactive). With `CC1=CC(C)(C)Nc2ccccc21`, the growth inhibition is 8.45% (inactive). The figure for `Cc1ccc(N=NC2=C3Sc4ccccc4N=C2N(c2ccc(Br)cc2)C(=S)N3c2ccc(Cl)cc2)cc1` is 1.05% (inactive). The figure for `CCN(CC)C(=S)N1CCCCC1` is -7.25% (inactive); for `O=C(c1cccc([N+](=O)[O-])c1)N1CCOCC1` it is 14.1% (inactive). The figure for `Cc1ccc(N2C(=O)/C(=C/c3ccc(N(CCC#N)CCC#N)cc3)CC2(O)c2ccccc2)cc1` (centres undefined) is -5.55% (inactive); for `O=C(c1cc([N+](=O)[O-])cc([N+](=O)[O-])c1)N1CCCC1` it is 9.2% (inactive); for `CCOc1ccc(NC(=O)c2cccc(C(=O)Nc3ccc(OCC)cc3)c2)cc1` it is -0.7% (inactive). As for `Cc1cc(C)c(N(C)C(=O)CCC(=O)O)c(Br)c1`, the growth inhibition was -6.45% (inactive). With `COc1cc(NCCN=C(N)NC#N)c2ncccc2c1`, the growth inhibition was 2.6% (inactive). In the case of `CCOC(=O)c1ccc(-c2ccc(C(=O)OCC)cc2[N+](=O)[O-])c([N+](=O)[O-])c1`, the growth inhibition is 15% (inactive).

Regarding `Cc1ccc(S(=O)(=O)OCC(C)(C)CC#N)cc1`, the growth inhibition is 23.9% (inactive). The figure for `C1C[OH+]CCNCC[OH+]CC[OH+]CCN1.[Cl-].[Pt+4]` is -16.2% (inactive).

For `COc1cc(OC)c(/C=C2\N=C(C)N(Nc3nnc(NN4C(=O)/C(=C/c5c(OC)cc(OC)cc5OC)N=C4C)c4ccccc34)C2=O)c(OC)c1`, the growth inhibition is 8.15% (inactive). Consider `O=C1/C(=N\O)C2CCC1C2` (centres undefined), for which the growth inhibition is 0.85% (inactive). On to `CCOC(=O)c1ccc(NC(=O)Nc2cc(Cl)ccc2OC)cc1`, for which the growth inhibition is 19.7% (inactive). On to `O=C(O)CCc1ccc2c(c1)CC1(Cc3ccccc3C1)C2`, for which the growth inhibition is 64% (inactive).

Take `COc1ccc(C(=CCC(C)C2CCC3[C@@H]4C(OC(C)=O)CC5CC(OC(C)=O)CC[C@]5(C)C4CC(OC(C)=O)[C@]23C)c2ccc(OC)cc2)cc1` (some centres undefined): the growth inhibition is -6.05% (inactive). To `CC1=CC(C)(C)N=C2SC(c3ccc(N)cc3)=NN12` belongs 28.4% (inactive); to `CN(C)c1ccc(/C=C/C(=O)/C=C/c2ccc(N(C)C)cc2)cc1`, -8.9% (inactive). To `O=C(Nc1ccc(Cl)cc1Cl)C(=O)C(C(=O)c1ccncc1)C1OC(=O)c2ccccc21` (centres undefined) belongs -0.4% (inactive). The figure for `OCCCOCc1ccccc1` is 12.2% (inactive).

For `COc1cc(NCC2COc3c(ccc(OC)c3OC)C2=O)c([N+](=O)[O-])cc1OC` (centres undefined), the growth inhibition is 21.4% (inactive).

`CC(=O)OCC(OC(C)=O)C(OC(C)=O)C(OC(C)=O)c1cnn(-c2ccccc2)n1` (centres undefined): the growth inhibition is 6% (inactive). As to `NCCCc1ccc(C(=O)O)cc1`, the growth inhibition was 7.75% (inactive). Consider `CCOC(=O)Nn1c(C)nnc1CC#N`, for which the growth inhibition is 18.7% (inactive). To `CC(=O)/C=C/CCC(=O)/C=C/C(=O)OC(CCC(=O)/C=C/C(=O)O)CC(C)=O` (centres undefined) belongs -5.95% (inactive). As to `Cc1cc2nc(CCC(=O)O)c(=O)[nH]c2cc1C`, the growth inhibition was -28.8% (inactive). As to `CCOc1ccc(NC(=O)C2=C(C)NC(C)=C(C(=O)Nc3ccc(OCC)cc3)C2c2ccccc2)cc1`, the growth inhibition was -18.2% (inactive).

Consider `CCOC(=O)C(C)(C)Oc1ccc2c(-c3ccc(Cl)cc3)cc(=O)oc2c1`, for which the growth inhibition is 2.55% (inactive). Take `Cc1ccc(N=C2N=C(N3CC(C)OC(C)C3)c3ccccc32)cc1` (centres undefined): the growth inhibition is -21.4% (inactive).

For the origin of these results see PubChem BioAssay (NCI).
